High-throughput results from PubChem.
The full list was thinned out, with hits kept by preference.
ERK EGF block = inhibitors of EGF-stimulated ERK signaling pathway | 130,000 compounds, 0.41% hits | HEK293-V1b, EGF-stimulated phospho-ERK AlphaScreen | Potency, µM (highest dose often 11.5 µM), inactives show at the top dose activity change, negative = inhibition, hits mostly inhibitors; active = well fitted inhibition curve with a large enough effect;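 note: plate controls were stimulated vehicle wells for no effect and unstimulated vehicle basal for full effect; nearly all actives have a fitted effect of over 55% in size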
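After overnight plating in 1% FBS, HEK293-V1b cells received test compound for half an hour, then a 5 min pulse of EGF (25 nM); ERK phosphorylation in lysates was read by bead-based AlphaScreen.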
* marks the source's active call; other numbers are inactive results; ! = not confirmed by another sample; [ ] = remark or other dose. Potency is the fitted concentration of half-maximal effect.

SMILES	ERK EGF block
Nc1ccc(N=Nc2ccccc2)c2ccccc12	17.8µM*
COc1cccc(N2CCN(c3ncnc4c3[nH]c3ccccc34)CC2C)c1 (centres undefined)	14.1µM*
Cc1cc(N)c2ccccc2n1	2.4%
CCOc1ccc2[nH]c3c(N4CCc5ccccc5C4)ncnc3c2c1	31.6µM*
c1ccc2c(c1)CCN(c1ncnc3nc[nH]c13)C2	8.0%
O=C1c2ccccc2C(=O)c2c(O)ccc(O)c21	-11.0%
CC1CCC(C(C)C)[C@H](OC(=O)c2ccccc2)C1 (some centres undefined)	16.9%
CN1C/C(=N\S(=O)(=O)c2ccccc2)N(C)C1=O	12.1%
CCOC(=O)/C(C)=N/NC(C)=O	-8.5%
O=C1c2cccc3c(N4CCCCC4)ccc(c23)C(=O)N1c1ccccc1O	-0.4%
CC(Nc1ncnc2nc[nH]c12)c1ccccc1 (centres undefined)	1.3%
COc1ccc2c(c1)OC1(O)COc3cc(OC)c(OC)cc3C1=C2 (centres undefined)	24.1%
CC(=O)/C=C/c1ccccc1O	-3.0%
Cc1sc2ncnc(Nc3ccc(O)cc3)c2c1C	28.2µM*
O=[N+]([O-])c1cccc(Nc2nc(Cl)nc(Cl)n2)c1	-9.6%
CN(C)CCCN(C(=O)c1ccc2c(c1)CCCC2)c1nc2ccc(Cl)cc2s1	20µM*
Cn1cccc1C(=O)N1CCC2(CC1)CCN(C(c1ccccc1)c1ccccc1)CC2	-0.5%
COc1ccc(C(=O)OC2CC3CC[C@H](C2)N3C(C)=O)cc1OC (some centres undefined)	-12.1%
Cc1cccc(CNc2ncncc2-c2cccc(NS(C)(=O)=O)c2)c1	18.9%
C=C(C)C(O)/C=C/c1ccc(C(F)(F)F)cc1 (centres undefined)	-0.6%
COc1cc2ncnc(NCc3ccccc3Cl)c2cc1OC	1.26µM*
COc1cccc(CNc2nc(-c3cccnc3)nc3ccccc23)c1	3.6%
CCOC(=O)C1=C(O)C(=O)N(c2ccc(S(N)(=O)=O)cc2)C1c1ccc([N+](=O)[O-])cc1 (centres undefined)	7.1%[57.5 µM]
O=C1CCC=C1C(O)c1ccccc1 (centres undefined)	-8.2%
COc1ccc(-n2ncc3c(N4CCC(C(N)=O)CC4)ncnc32)cc1	5.9%[57.5 µM]
SMILES	ERK EGF block
CCCCC/C=C\C[C@@H](O)/C=C/C=C\C/C=C\CCCC(=O)O	2.2%
O=C1c2ccccc2C(=O)c2c(Nc3ccc(CCO)cc3)ccc(O)c21	14.1µM*
CC12CC[C@@](C(=O)O)(C(=O)C1=O)C2(C)C	-2.2%
C[C@@H](Oc1ccc(Oc2cnc3ccc(Cl)cc3n2)cc1)C(=O)O	5.9%
COc1cc2ncnc(Nc3cccc(Br)c3)c2cc1OC	0.1µM*
COc1cc(OC)c(C(=O)NCC2CCCO2)cc1OC (centres undefined)	3.6%
O=C(O)[C@@H]1[C@@H]2C[C@H]3c4[nH]c5ccccc5c4CCN3C[C@@H]2CC[C@@H]1O	3.6%[25.7 µM]
CCCCC[C@H](O)/C=C/C=C\C/C=C\CCCCCCC(=O)O	-3.4%
N=C1Sc2ccccc2C2=NCCCN12	6.6%
Nc1c(S(=O)(=O)O)cc(Nc2ccc(Nc3nc(Cl)nc(Nc4ccc(S(=O)(=O)O)cc4)n3)c(S(=O)(=O)O)c2)c2c1C(=O)c1ccccc1C2=O	25.1µM*
O=c1c(O)cc(C2Oc3cc(O)cc(O)c3CC2O)cc2c(C3Oc4cc(O)cc(O)c4CC3O)cc(O)c(O)c12 (centres undefined)	25.8%
CC(C)C[C@@H](CC(=O)N[C@H](CC(=O)N[C@@H]1CCNC[C@H]1C(=O)N[C@H](CC(=O)N[C@@H](CCC(=O)O)CC(=O)O)Cc1c[nH]c2ccccc12)C(C)C)NC(=O)[C@@H]1CCCC[C@H]1N	-11.3%
CCCCCC(O)/C=C/C=C\CCCCCCCC(=O)O (centres undefined)	3.8%
COc1cccc([C@@H]2Oc3ccc(Br)cc3C(=O)[C@H]2OC(=O)NS(=O)(=O)c2ccc(C)cc2)c1	-2.8%
C=CC[n+]1c(/C=C2\C=Cc3cc(C)ccc3N2CC)ccc2ccccc21	22.4µM*
COc1ccc(-c2nc(CN3CCN(c4cc(C)nc(C)c4)CC3)c(C)o2)c2ccccc12	-15.5%
O=C(N/N=C/c1cn(-c2ccccc2)nc1-c1cc2ccccc2o1)c1cccnc1	7.08µM*
Cc1nc(NC2CCCCC2)c2nc(-c3ccccc3)n(CCCN3CCCCC3C)c2n1 (centres undefined)	1.3%
Cc1nn(-c2ccccc2)c(Cl)c1/C=C1\C(=O)N(C)C(=S)N1C	-0.7%
O=S(=O)(c1ccc(NC(=S)N/N=C/c2ccc(O)c(O)c2)cc1)N1CCOCC1	-4.8%[57.5 µM]
COc1ccc(/C=C2/SC(=O)N(CC(=O)NCCC(C)C)C2=O)cc1OC	-7.3%
Cc1nc(NCc2ccccc2)c2nc(-c3ccccc3)n(CCN3CCOCC3)c2n1	-1.0%
N#Cc1cccc(CS(=O)(=O)c2ccccc2)c1	-3.5%
C=CCN1C(=O)S/C(=C/c2ccsc2)C1=O	1.5%
CN(C)c1ccc(N=Nc2ccccc2C(=O)OCC(=O)N(C)c2ccccc2)cc1	10µM*
SMILES	ERK EGF block
O=C1c2cccc(Sc3ccccc3)c2C(=O)c2c(Sc3ccccc3)cccc21	7.08µM*
CC(=O)Nc1c(O)c2ccccc2[nH]c1=O	2.0%
COc1ccc2[nH]cc(CCNc3nc(-c4ccoc4)nc4ccccc34)c2c1	34.6%
Cc1ccccc1Nc1oc(-c2ccccc2)nc1-c1cccs1	0.0%
O=C1CCC=C1C(O)CCc1ccccc1 (centres undefined)	-7.5%
Cc1cnc(CNc2cc(-c3ccoc3)ncn2)cn1	24.6%
CCCOc1ccc(CN2CCOCC2)cc1OC	4.0%[57.5 µM]
CCOc1ccc(/C(O)=C2/C(=O)C(=O)N(c3ncccn3)C2c2ccc(C)cc2)cc1 (centres undefined)	-3.9%[57.5 µM]
CN1CCN(CC(=O)NN2CC(=O)N(c3ccc(F)cc3)CC2=O)CC1	1.7%[57.5 µM]
CC(C)(C)C(=O)NC(NC(=O)C(C)(C)C)c1ccc([N+](=O)[O-])cc1	-5.8%
C=CCOC(=O)N[C@@H](c1cccs1)C(C(C)=O)C(C)=O	-4.2%
Cc1cccc[n+]1CCCCCCCCCC[n+]1ccccc1C	-7.6%
COc1cccc2sc(NN)nc12	-0.4%
N.N.N.N.N.N.N.N.N.N.N.N.N.N.O.O.[Cl-].[Cl-].[Cl-].[Cl-].[Cl-].[Cl-].[Ru].[Ru].[Ru]	15.8µM*
CCCn1c(-c2ccc(F)cc2)nc2c(N3CCC(N(C)C)C3)nc(C)nc21 (centres undefined)	-3.6%
CCCCCCCCCCCCC/C=C/[C@@H](O)C(CO)NC(C)=O (some centres undefined)	-1.1%
CCCCCCCCCCCCCCCC(=O)NCC(=O)O	3.7%
COc1cccc2[nH]c3c(=O)n(CCCN4CCOCC4)cnc3c12	-1.4%[57.5 µM]
C[C@]12C[C@H](O)CC(CO)(CO)C1[C@H](O)C[C@@]13CC4[C@@H](CC12)[C@@]4(C)C3 (some centres undefined)	3.6%
COC(=O)C1(Cc2ccccc2)C=C2C(=C(C(C)C)C(=O)C2C)CN1 (centres undefined)	3.1%
CC(=O)N[C@H](C(=O)O)C(C)(C)SN=O	2.3%
COc1ccc(CNc2ncnc3ccc(-c4ccccc4CN(C)C)cc23)c(OC)c1	16.1%
CCCOc1ncnc2c1[nH]c1ccc(OC)cc12	-12.4%[57.5 µM]
C/C(N)=C(/C#N)C(=O)COC(=O)c1cc2c(s1)CCCC2	-20.4%
